{"source": "PubChem BioAssay AID2842", "about": "(Southern Research Institute, 2010)", "note": "Among all 24,000 compounds or so, about 1,200 (5%) were called active. Another 2% or so got no clear call; they are omitted. These entries were drawn from the full list. Unmarked numbers belong to inactive results. No rule for the calls is given here."}
{"experiment": "Mycobacterium tuberculosis H37Rv growth inhibition, putative kinase inhibitor library, confirmatory dose response (AID 2842);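 also: bacteria incubated one week before Alamar blue readout; 0% = bacteria only wells and 100% = bacteria with high antibiotic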", "settings": "M. tuberculosis H37Rv growth inhibition; CC50: measured here: Vero cell cytotoxicity; inhibition: hits give high values", "units": {"inhibition": "%"}}
{"compound": "CCCNC(=O)CSc1nc2c([nH]c3ccccc32)c(=O)n1-c1ccc(OC)c(OC)c1", "inhibition": 3.01}
{"compound": "COc1ccc(C(=O)c2cn(Cc3cccc(F)c3)c3ccccc3c2=O)cc1", "inhibition": -1.95}
{"compound": "CC1CCc2c(sc(NC(=O)c3ccc(-c4nc5ccccc5s4)s3)c2C#N)C1", "note": "(configuration not stated)", "inhibition": 2.71}
{"compound": "CCOc1cc(C(=O)Nc2nnc(-c3ccc(C)cc3)s2)cc(OCC)c1OCC", "inhibition": 12.5}
{"compound": "Cc1ccc(C)c(S(=O)(=O)Nc2ccc(C(=O)N3CCOCC3)cc2)c1", "inhibition": -13.6}
{"compound": "CCN(c1ccccc1)S(=O)(=O)c1ccc(C(=O)Nc2nc(-c3ccc(C#N)cc3)cs2)cc1", "inhibition": -5.78}
{"compound": "O=C(O)c1cc(-c2ccc(F)cc2)nc2ccccc12", "inhibition": -3.79}
{"compound": "C=CCn1c(=O)c2c(nc(N/N=C/c3ccccc3O)n2C)n(C)c1=O", "inhibition": 69.7}
{"compound": "CCn1c2c(c(=O)[nH]c1=O)C(c1ccc(O)cc1)C1=C(CC(C)(C)CC1=O)N2", "note": "(configuration not stated)", "inhibition": -10.5}
{"compound": "CCSC1=C(C#N)C(c2ccco2)C(C(=O)Nc2ccccc2OC)=C(C)N1", "note": "(configuration not stated)", "inhibition": 13.1}
{"compound": "O=C(CSc1cn(Cc2ccccc2Cl)c2ccccc12)Nc1nc2ccccc2s1", "inhibition": 10.2}
{"compound": "COC(=O)c1sc2nc(N)c(C#N)c(-c3ccco3)c2c1N", "inhibition": -11.1}
{"compound": "O=C1NCCc2c(OCC(=O)N3CCCC3)cccc21", "inhibition": -13.2}
{"compound": "CCN1C(=O)C2(C(C#N)=C(N)Oc3c2oc(CO)cc3=O)c2ccccc21", "note": "(configuration not stated)", "inhibition": -2.38}
{"compound": "O=C(CSc1ccc2nnc(-c3cccnc3)n2n1)Nc1cccc(C(F)(F)F)c1", "inhibition": 2.18}
{"compound": "Cn1c(=O)c2c([nH]c(=S)n2Cc2ccc(F)cc2)n(C)c1=O", "inhibition": -5.83}
{"compound": "O=c1/c(=C/c2ccc(Br)cc2)sc2nc(-c3ccncc3)nn12", "inhibition": -4.93}
{"compound": "Cc1ccc(S(=O)(=O)CCC(=O)Nc2nc(-c3cccc([N+](=O)[O-])c3)cs2)cc1", "inhibition": -0.9}
{"compound": "CCC(CC)C(=O)Nc1nnc(-c2ccc(Br)cc2)s1", "inhibition": 5.92}
{"compound": "COc1ccc(Cl)c2sc(N3CCN(C(=O)COc4ccccc4)CC3)nc12", "inhibition": -14.7}
{"compound": "Fc1ccc(-c2nnc(Nc3nc4c(F)cccc4s3)o2)cc1", "inhibition": 35.7}
{"compound": "CSc1cccc2sc(Nc3ccccc3Cl)nc12", "inhibition": 43.9}
{"compound": "COc1cccc(N2CC(NC(=O)N3CCN(c4ccc(F)cc4)CC3)CC2=O)c1", "note": "(configuration not stated)", "inhibition": 1.73}
{"compound": "O=C(CN1N=NC2C(=O)N(c3ccc(F)c(F)c3)C(=O)C21)Nc1cccc(F)c1", "note": "(configuration not stated)", "inhibition": -18.6}
{"compound": "COc1ccc(N2C(=O)/C(=C3/C(=O)N(C)c4ccccc43)SC2=S)c(OC)c1", "inhibition": -6.83}
{"compound": "NC(=O)N/N=C/c1ccccc1[N+](=O)[O-]", "inhibition": -0.23}
{"compound": "Cc1ccc(-n2nnc3c(=O)n(CC(=O)Nc4cccc(F)c4)cnc32)cc1Cl", "inhibition": 5.52}
{"compound": "O=c1[nH]c(NCCc2ccccc2)nnc1-c1ccccc1", "inhibition": -9.26}
{"compound": "O=C(O)/C=C/C(=O)NCc1cn(-c2ccccc2)nc1-c1ccc(Cl)cc1", "inhibition": -11.2}
{"compound": "Nc1ncnc2c1c1nc3ccccc3nc1n2CCc1ccccc1", "inhibition": -4.35}
{"compound": "COC(CNc1ncnc2c1cnn2-c1ccc(C)c(Cl)c1)OC", "inhibition": 15.5}
{"compound": "CCOc1cccc(/C=N\\NC(=O)Cn2cnc3ccccc32)c1O", "inhibition": -6.32}
{"compound": "Cc1nnc(SCCn2c(N3CCN(Cc4ccccc4)CC3)nc3c2c(=O)[nH]c(=O)n3C)s1", "inhibition": 4.11}
{"compound": "CC(=O)Nc1ccc(NC(=O)NC2CC(=O)N(c3ccc(C)cc3)C2)cc1", "note": "(configuration not stated)", "inhibition": -0.32}
{"compound": "Cc1ccc(C)c(-c2nnc(NC(=O)/C=C/c3ccccc3)o2)c1", "inhibition": 75.9}
{"compound": "Cc1cccc(-c2nnn3c2nc(NCCc2ccc(S(N)(=O)=O)cc2)c2ccccc23)c1", "inhibition": -2.93}
{"compound": "O=C(NCCO)c1ccc(CSc2nc3ccccc3c(=O)[nH]2)cc1", "inhibition": -16.4}
{"compound": "Cn1c(=O)c2c(SCC(=O)Nc3nc4ccccc4s3)nc(-c3ccc(F)cc3)nc2n(C)c1=O", "inhibition": 14.6}
{"compound": "NC(=O)c1nc(-c2cccnc2)nc2c1[nH]c(=O)n2-c1ccc(Cl)c(Cl)c1", "inhibition": 5.29}
{"compound": "CCOC(=O)CNc1ncnc(N)c1[N+](=O)[O-]", "inhibition": 2.73}
{"compound": "Fc1ccc2nc(Nc3ccc4c(c3)OCCO4)sc2c1", "inhibition": 72.2}
{"compound": "CC(=O)N1CCc2c(sc(NC(=O)c3ccc4ccccc4c3)c2C#N)C1", "inhibition": 13.2}
{"compound": "CCOC(=O)c1ccc(Nc2nnc3[nH]c(=O)c4c(C)c(C)sc4n23)cc1", "inhibition": -12.7}
{"compound": "COc1cc(OC)cc(C(=O)NCCc2cc3ccc(C)cc3[nH]c2=O)c1", "inhibition": -10.9}
{"compound": "CCOC(=O)N1CCN(C(c2cccnc2)c2c(O)cc(C)n(CCOC)c2=O)CC1", "note": "(configuration not stated)", "inhibition": 0.85}
{"compound": "COc1ccc(Cl)c2sc(N(Cc3cccnc3)C(=O)c3cccc(S(C)(=O)=O)c3)nc12", "inhibition": -13.3}
{"compound": "CC(=O)Nc1ccc(NC(=O)CSc2nnc(CNC(=O)c3ccccc3)o2)cc1", "inhibition": -8.68}
{"compound": "Cn1c(=O)[nH]c(=O)c2c1nc(N1CCC(Cc3ccccc3)CC1)n2CCSc1nc2ccccc2o1", "inhibition": 19.9}
{"compound": "Cc1ccc(CSc2nc3c(c(=O)[nH]c(=O)n3C)n2Cc2ccccc2Cl)cc1", "inhibition": -2.78}
{"compound": "CC1CCCN(S(=O)(=O)c2ccc(C(=O)Nc3nc4ccc5ccccc5c4s3)cc2)C1", "note": "(configuration not stated)", "inhibition": 14.8}
{"compound": "Nn1c(SCC(=O)Nc2ccc(C(F)(F)F)cc2)nncc1=O", "inhibition": -15.7}
{"compound": "O=C(Nc1nc(-c2ccc3c(c2)OCCO3)cs1)c1cccc(Cl)c1", "inhibition": -0.85}
{"compound": "COc1cc2nc(Nc3cccc(Cl)c3)sc2cc1OC", "inhibition": 48.6}
{"compound": "COc1ccc2c(c1)c(=O)c(C(=O)c1ccc(Cl)cc1)cn2CC(=O)Nc1ccc2c(c1)OCO2", "inhibition": -1.76}
{"compound": "CC(C)c1ccc(OCC(=O)N/N=C/c2ccco2)cc1", "inhibition": 6.99}
{"compound": "CCOC(=O)c1sc2nc(-c3ccccc3)cc(-c3ccccc3)c2c1N=Cc1cc(I)cc(I)c1O", "inhibition": -1.26}
{"compound": "O=c1[nH]c(NCc2ccc3c(c2)OCO3)nnc1Cc1ccc(F)cc1", "inhibition": -0.653}
{"compound": "Nc1nc(SCC(=O)Nc2cccc(F)c2)[nH]c(=O)c1NC(=O)c1ccc(F)cc1", "inhibition": -6.89}
{"compound": "COc1ccc(S(=O)(=O)Nc2cc3c4c(c2)CC(=O)N4CCC3)cc1", "inhibition": 14.8}
{"compound": "Nc1nc(SCc2cccc(Cl)c2)[nH]c(=O)c1NC(=O)c1ccc(C(F)(F)F)cc1", "inhibition": -5.65}
{"compound": "Cc1ccc(Nc2nc(-c3ccc(S(=O)(=O)N4CCC(Cc5ccccc5)CC4)cc3)cs2)cc1", "inhibition": -2.1}
{"compound": "O=C1NC(=O)C(=Cc2nc(-c3ccc(Cl)cc3)n3ccccc23)C(=O)N1", "inhibition": 15.3}
{"compound": "NC(=O)COc1ccc(/C=c2\\sc3nc(-c4ccccc4Br)nn3c2=O)cc1", "inhibition": -6.4}
{"compound": "Cc1ccc(NC(=O)c2cnc(SCC(=O)N3CCOCC3)n(C)c2=O)cc1", "inhibition": 11.1}
{"compound": "COc1ccc(Cl)cc1C(=O)Nc1nnc(-c2ccc(Cl)cc2Cl)s1", "inhibition": 0.42}
{"compound": "CC1CCc2c(C(=O)Nc3ccc(OC(F)(F)F)cc3)csc2C1", "note": "(configuration not stated)", "inhibition": 7.32}
{"compound": "CCn1c(SCCc2ccccc2)nc2c1c(=O)[nH]c(=O)n2C", "inhibition": 16.5}
{"compound": "O=C(O)c1ccc(Nc2nc(-c3cccnc3)nc3ccccc23)cc1", "inhibition": 5.44}
{"compound": "COc1ccc(OC)c(NC(=O)c2cnc3n(c2=O)CCS3)c1", "inhibition": 10.9}
{"compound": "CCOC(=O)c1nn(-c2ccc(F)cc2)c(=O)c2c(NC(=O)C(CC)c3ccccc3)scc12", "note": "(configuration not stated)", "inhibition": -11.7}
{"compound": "O=C(Nc1nc(-c2nc3ccccc3s2)cs1)c1ccc2ccccc2c1", "inhibition": 3.09}
{"compound": "Cc1csc(NC(=O)CSc2nnc(CNC(=O)c3cccc(C(F)(F)F)c3)o2)n1", "inhibition": -15.1}
{"compound": "COc1cc(C)c(S(=O)(=O)Nc2ccc(-n3c(C)nc4ccccc4c3=O)cc2C)cc1C", "inhibition": -7.48}
{"compound": "O=C(NNc1ncnc2c1cnn2-c1cccc(Cl)c1)c1cccc(Cl)c1", "inhibition": 85}
{"compound": "O=C(CSc1nnc2ccc(-c3cccc([N+](=O)[O-])c3)nn12)NCc1ccco1", "inhibition": 0.47}
{"compound": "CS(=O)(=O)c1ccc([N+](=O)[O-])c(NCCCC(=O)O)c1", "inhibition": -6.3}
{"compound": "CCOc1ccccc1NC(=O)CSc1nnc(C)c(=O)n1N", "inhibition": -13.8}
{"compound": "O=C(Nc1nnc(-c2cccs2)o1)C(c1ccccc1)c1ccccc1", "inhibition": 9.32}
{"compound": "C#CCn1c(=NC(=O)c2cccc([N+](=O)[O-])c2)sc2cccc(F)c21", "inhibition": 13.5}
{"compound": "CCOC(=O)N1CCc2c(sc(NC(=O)c3ccc(Br)s3)c2-c2nc3ccccc3s2)C1", "inhibition": 4.21}
{"compound": "Cn1c(=O)[nH]c(=O)c2c1nc(SCC(N)=O)n2CC(O)COc1ccc(Cl)cc1", "note": "(configuration not stated)", "inhibition": -5.17}
{"compound": "Nc1nc2c(s1)CCCC2", "inhibition": 16.9}
{"compound": "COC(=O)C(C)Sc1nnc(Cc2cc(=O)[nH]c(=O)[nH]2)n1-c1ccc(Cl)cc1", "note": "(configuration not stated)", "inhibition": -6.18}
{"compound": "Cc1ccc(-n2c(=O)[nH]c3c(C(N)=O)nc(-c4ccc(C(C)C)cc4)nc32)cc1C", "inhibition": -7.6}
{"compound": "COc1ccc(-n2nc3c(c2NC(=O)Cc2cccs2)CSC3)cc1", "inhibition": -3.68}
{"compound": "Cc1cccc(NC(=O)C2C(=O)CN(c3ccccc3)C2=O)c1", "note": "(configuration not stated)", "inhibition": -3.29}
{"compound": "O=C(/C=C/c1ccccc1Cl)Nc1nc(-c2nc3ccccc3s2)cs1", "inhibition": -0.67}
